Compounds with a hit are over-represented: about 2.5% of the library has one in this group of screens.
LGR2 antag: inhibitors of bursicon-induced LGR2 CRE-luciferase signal, primary screen, cell-based, HEK293, CRE-luciferase reporter, bursicon stimulation; inhibition, % at 9.99 µM; Drosophila bursicon receptor LGR2 (rickets); bursicon-stimulated, 4 h; actives 0.35% (n = 380,000); AID 720647, 2013;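 active = drop in luminescence signal, shown as inhibition above about 50% in the replicate tests, limit read from the data, passing the limit was not always enough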;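 note: agonist challenge used bursicon conditioned medium at about half maximal strength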
TWEAK Fn14 block: inhibitors of TWEAK-Fn14 signaling, primary screen, luciferase reporter cells, uHTS. TWEAK-stimulated Fn14 reporter cells, luciferase luminescence, 8 h. inhibition, % at 10 µM. actives 2% (n = 360,000). AID 1159606, 2016; in the data active = inhibition above about 50%
TROY NFkB inh: inhibitors of TROY-driven NF-kB signaling, primary screen, Q293 LMP1-TROYcd cells, NF-kB luciferase, uHTS; actives 0.98% (n = 360,000); AID 1347056, 2019; inhibition, % at 10 µM; Q293 LMP1-TROYcd NF-kB luciferase reporter, 4 h;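 active = compounds whose plate-normalised and pattern-corrected inhibition of the luciferase reporter signal at the single screening dose is 50% or more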
EWS-Fli block: EWS/Fli-driven NR0B1 reporter inhibitors, primary screen, A673 cells, NR0B1 luciferase, luminescence, MLPCN library. viability-normalised. inhibition, % at 12.6 µM. actives 0.67% (n = 350,000). AID 651661, 2012;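 active = mean inhibition of at least 50% after viability correction, with every replicate also passing that limit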;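 note: firefly luciferase signal divided by Alamar Blue viability fluorescence both relative to DMSO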
LMP1 NFkB inh: EBV LMP1-driven NF-kappaB luciferase reporter inhibitors, primary screen, cell-based, luminescence, single point. LMP1-induced NF-kappaB luciferase reporter cells. inhibition, % at 12.5 µM. actives 0.69% (n = 350,000); in the data active = inhibition above about 41%
Numbers stand for hits.

How did COc1ccc(-n2c(Cc3cccn3C)nnc2SCC(=O)Nc2ccccc2OC)cc1 do in these assays?
LGR2 antag: inactive; TWEAK Fn14 block: inactive; TROY NFkB inh: inactive; EWS-Fli block: inactive; LMP1 NFkB inh: inactive

Results for CC(C)(C)n1cnc2cc(NCc3ccc(Br)cc3)ccc21 ?
LGR2 antag: inactive; TWEAK Fn14 block: inactive; TROY NFkB inh: inactive; EWS-Fli block: inactive; LMP1 NFkB inh: inactive

What do the screens show for `CC1(C)CC(CC(=O)O)(c2ccc(F)cc2)CCO1` (stereo not given)?
LGR2 antag: inactive; TWEAK Fn14 block: inactive; TROY NFkB inh: inactive; EWS-Fli block: inactive; LMP1 NFkB inh: inactive

Results for CCOC(=O)c1c(-c2ccc(OC)cc2)csc1NC(=O)CCN1CCOCC1 ?
LGR2 antag: inactive; TWEAK Fn14 block: inactive; TROY NFkB inh: inactive; EWS-Fli block: inactive; LMP1 NFkB inh: inactive

How did CO[C@@H]1CN(C)C(=O)c2cc(NC(=O)CC(F)(F)F)ccc2OC[C@H](C)N(S(=O)(=O)c2cn(C)cn2)C[C@@H]1C do in these assays?
LGR2 antag: inactive; EWS-Fli block: inactive

What do the screens show for `Cc1ccc(-c2cnc3cc(C)nn3c2)cc1`?
LGR2 antag: inactive; TWEAK Fn14 block: 74; TROY NFkB inh: inactive; EWS-Fli block: inactive; LMP1 NFkB inh: inactive

Results for C[C@@H]1CCCCO[C@H](CN(C)S(C)(=O)=O)[C@@H](C)CN([C@@H](C)CO)C(=O)c2cc(NS(=O)(=O)c3cn(C)cn3)ccc2O1 ?
LGR2 antag: inactive; EWS-Fli block: inactive

What do the screens show for `CCCc1nc(SCC(=O)N2CCC(Cc3ccccc3)CC2)c2c(=O)n(C)c(=O)n(C)c2n1`?
LGR2 antag: 16.6; TWEAK Fn14 block: 60.7; TROY NFkB inh: 83.2; EWS-Fli block: inactive; LMP1 NFkB inh: inactive

What do the screens show for `Cn1c(=O)c2cc(NC(=O)Cc3ccccc3F)ccc2n1C/C=C/c1ccccc1`?
LGR2 antag: inactive; TWEAK Fn14 block: inactive; TROY NFkB inh: inactive; EWS-Fli block: inactive

How did O=C(Nc1nc2ccccc2s1)c1cccc(S(=O)(=O)N2CCc3ccccc32)c1 do in these assays?
LGR2 antag: inactive; TWEAK Fn14 block: 70; TROY NFkB inh: inactive; EWS-Fli block: inactive; LMP1 NFkB inh: inactive

How did CCN(C[C@H]1N[C@@](CC)(C(=O)OC)[C@H]2C(=O)N(C)C(=O)[C@@H]12)S(=O)(=O)c1ccc(C(F)(F)F)cc1 do in these assays?
LGR2 antag: inactive; TWEAK Fn14 block: inactive; TROY NFkB inh: inactive; EWS-Fli block: inactive; LMP1 NFkB inh: inactive

Results for CN1c2ccccc2C(C)(C)[C@]12C=Cc1cc(O)ccc1O2 ?
LGR2 antag: inactive; TWEAK Fn14 block: 101.8; TROY NFkB inh: inactive; LMP1 NFkB inh: inactive

What do the screens show for `Cc1cc(C)c(C(=O)Cn2nc(C(=O)O)c3ccccc3c2=O)cc1C`?
LGR2 antag: inactive; TWEAK Fn14 block: inactive; TROY NFkB inh: inactive; EWS-Fli block: inactive; LMP1 NFkB inh: inactive

How did CCOc1ccc(C(NC(=O)CC)c2c(O)ccc3ccccc23)cc1 (stereo not given) do in these assays?
LGR2 antag: inactive; TWEAK Fn14 block: inactive; TROY NFkB inh: inactive; EWS-Fli block: inactive; LMP1 NFkB inh: inactive

Results for O=C(C[C@H]1CC[C@@H](NS(=O)(=O)c2ccc(F)cc2)[C@H](CO)O1)N1CCC(Cc2ccccc2)CC1 ?
LGR2 antag: inactive; EWS-Fli block: inactive

Results for COc1ccc(OCCN2CCC(C(=O)NC(c3ccccc3)c3ccc4ccccc4n3)CC2)cc1 (stereo not given) ?
TWEAK Fn14 block: inactive; TROY NFkB inh: inactive

Results for CC(=O)c1ccc2c(c1)CC1(C2)Cc2cc3c(cc2C1)C(=O)CC3 (stereo not given) ?
LGR2 antag: inactive; TWEAK Fn14 block: 57; TROY NFkB inh: 51; EWS-Fli block: inconclusive; LMP1 NFkB inh: inactive

Results for CC(C)c1ccc(C2C3=C(CC(C)(C)CC3=O)NC3=C2C(=O)c2ccccc23)cc1 (stereo not given) ?
LGR2 antag: inactive; TWEAK Fn14 block: 61; TROY NFkB inh: inactive; EWS-Fli block: inactive; LMP1 NFkB inh: inactive

How did CCN(CC)c1ccc2cc(NC(=O)CCC(=O)O)c(=O)oc2c1 do in these assays?
LGR2 antag: inactive; TWEAK Fn14 block: 91; TROY NFkB inh: 69; LMP1 NFkB inh: inactive

What do the screens show for `COc1ccc(-c2coc3c(C(=O)NCc4ccc(F)c(F)c4)cccc23)c(C)c1`?
LGR2 antag: inactive; TWEAK Fn14 block: inactive; TROY NFkB inh: inactive; EWS-Fli block: inactive

How did COc1cc(/C=N/Nc2ccc(C(=O)O)cc2)ccc1O do in these assays?
LGR2 antag: inactive; TWEAK Fn14 block: 72; TROY NFkB inh: inactive; EWS-Fli block: inactive; LMP1 NFkB inh: inactive

What do the screens show for `O=c1[nH]c(-c2ccccn2)nc2sc(-c3ccccc3)cc12`?
LGR2 antag: inactive; TWEAK Fn14 block: 100; TROY NFkB inh: inactive; EWS-Fli block: inactive; LMP1 NFkB inh: inactive

How did COc1ccccc1NC(=S)N(CCCN(C)C)Cc1cc2cc3c(cc2[nH]c1=O)OCO3 do in these assays?
TWEAK Fn14 block: inactive; TROY NFkB inh: inactive; EWS-Fli block: inactive; LMP1 NFkB inh: inactive

What do the screens show for `Cc1ccc(S(=O)(=O)N2CCCCC2)cc1NC(=O)CNc1ccccc1N1CCCC1=O`?
LGR2 antag: inactive; TWEAK Fn14 block: inactive; TROY NFkB inh: inactive; EWS-Fli block: inactive; LMP1 NFkB inh: 42

What do the screens show for `Cc1ccc(C)c(NC(=O)CSc2nc(N)c(NC(=O)c3cccs3)c(=O)[nH]2)c1`?
LGR2 antag: inactive; TWEAK Fn14 block: inactive; TROY NFkB inh: inactive; EWS-Fli block: inactive; LMP1 NFkB inh: inactive

How did COc1ccc(CN(C)C[C@H]2OCCCC[C@H](C)Oc3ccc(NS(=O)(=O)c4ccc(OC)cc4)cc3C(=O)N([C@H](C)CO)C[C@@H]2C)cc1 do in these assays?
LGR2 antag: inactive; EWS-Fli block: 78

Results for CC(C)(C)OC(=O)N1CCCC(C(=O)Nc2cccc(C(=O)NCCc3ccccc3)c2)C1 (stereo not given) ?
LGR2 antag: inactive; TWEAK Fn14 block: 100.1; TROY NFkB inh: inactive; EWS-Fli block: inactive; LMP1 NFkB inh: inactive

What do the screens show for `C[C@@H](NC(=O)[C@H]1N[C@H]2c3ccc(-c4cncnc4)c(=O)n3C[C@H]2[C@@H]1CO)c1ccccc1`?
LGR2 antag: inactive; EWS-Fli block: inactive

How did O=C(Nc1ccc(N2CCN(C(=O)c3ccccc3F)CC2)cc1)c1cncc(Br)c1 do in these assays?
LGR2 antag: inactive; TWEAK Fn14 block: 64; TROY NFkB inh: 64; LMP1 NFkB inh: inactive

What do the screens show for `COCC#Cc1ccc([C@@H]2[C@H](CO)N3C(=O)CN(C(=O)Nc4ccccc4F)C[C@@H]23)cc1`?
LGR2 antag: inactive; EWS-Fli block: inactive

What do the screens show for `Cc1ccc(-c2csc(NC(=O)c3ccc4c(=O)n5c(nc4c3)CCCCC5)n2)cc1`?
LGR2 antag: inactive; TWEAK Fn14 block: 70; TROY NFkB inh: inactive; EWS-Fli block: inactive; LMP1 NFkB inh: inactive

What do the screens show for `O=C(NCC[C@@H]1CC[C@@H](NC(=O)C2CC2)[C@H](CO)O1)Nc1ccc(Cl)cc1`?
LGR2 antag: inactive; EWS-Fli block: inactive
